Consider 15 molecules from PubChem BioAssay.

The subject of test [1] is XIP peptide (Xip251-270) binding. Put plainly: XIP fragment 251-270 binding compounds – biochemical, small-molecule microarray, fluorescence 635/667 nm, 0.1 µg/mL protein, primary screen (AID 1182). The following applies: fluorescent protein binding, 635 nm, higher = more signal, called active from +8 up or from −8 down.
Test [2] has as its system XIP peptide (Xip251-270). Put plainly: compounds binding XIP fragment 251-270 – biochemical, small-molecule microarray, fluorescence 635/667 nm, 0.5 µg/mL protein, primary screen (AID 1183). The following applies: fluorescence 635 nm, higher = more signal.
Test [3] in a line: blood-stage malaria parasite viability loss – strain 3D7, DAPI fluorescence, 100 nL, primary screen (AID 1184).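 Note: parasites grown inside human red blood cells in medium with human serum.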 The settings on record: P. falciparum 3D7 growth, 3 d, higher = more signal.
The target in test [4] is Homeobox protein Hox-A13 (Mus musculus) (UniProt Q62424). The test can be described thus: disruptors of Hoxa13 oligonucleotide interaction – biochemical, fluorescence polarization, labeled oligonucleotide, primary screen (AID 1185). The settings on record: Hoxa13:DNA binding, 15 min, higher = more signal, called active from +8 up or from −8 down. For orientation: In fluorescence polarisation assays a small probe gives low polarisation when free and higher when bound to something large.

The nature of test [5]: blockers of DNA damage checkpoint Chk1 activation – imaging, HeLa, hydroxyurea, phospho-Chk1 antibody, percent positive cells, primary screen (AID 1186). The settings on record: hydroxyurea-induced phospho-Chk1 immunofluorescence imaging, higher = more signal.
Test [6] in a line: blockers of DNA damage checkpoint Chk1 activation – imaging, HeLa, hydroxyurea, phospho-Chk1 nuclear intensity, primary screen (AID 1187). The settings on record: hydroxyurea-induced phospho-Chk1 immunofluorescence imaging, higher = more signal.

Calls of active or inactive are those of the source. Unless noted, the rule behind the calls is not given here.

Sequence of Homeobox protein Hox-A13 (Mus musculus) (Q62424 whole entry, looked up): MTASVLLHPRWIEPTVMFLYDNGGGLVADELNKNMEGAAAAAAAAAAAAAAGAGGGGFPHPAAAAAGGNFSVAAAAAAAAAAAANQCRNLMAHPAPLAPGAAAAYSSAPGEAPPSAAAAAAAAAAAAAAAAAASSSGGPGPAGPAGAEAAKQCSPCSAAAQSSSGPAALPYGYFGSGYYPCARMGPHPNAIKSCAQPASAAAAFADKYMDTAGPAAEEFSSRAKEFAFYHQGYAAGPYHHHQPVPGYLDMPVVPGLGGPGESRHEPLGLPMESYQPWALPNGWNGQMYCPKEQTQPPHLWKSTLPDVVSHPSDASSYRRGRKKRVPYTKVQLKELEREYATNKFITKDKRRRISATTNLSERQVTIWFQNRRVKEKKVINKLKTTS

With `CCCCC(=C=CC[C@@H](O)c1cccc(OCCO)c1)C[C@@H](O)COCc1ccccc1`, the composite z-score in test [1] is -0.0344 (inactive); in test [2], 0.713. The z-score in test [3] is -1.1; in test [4] it was -4.82 (inactive); in test [5], -0.255 (inactive); in test [6], 0.827 (inactive).
`CC(C)(C)N1CC=CC23O[C@@H]4/C=C\CCCOC(=O)C4[C@H]2C(=O)N(CCCCCCO)[C@@H]3C1=O` (stereo not given in full): the composite z-score in test [1] is 0.956 (inactive); in test [2], 0.346. Further, the z-score in test [3] was -0.136; in test [4] it was -4.63 (inactive); in test [5], 0.114 (inactive); in test [6], 1.32 (inactive).
`[N-]=[N+]=NCc1ccccc1C[C@]1(C(=O)O)COC(c2ccc(OCCCO)cc2)=N1`: the figures for the composite z-score in test [1] and in test [2] were -0.4 (inactive) and 0.264, respectively. For the same molecule, the z-score was 1.24 in test [3], -3.85 (inactive) in test [4], 0.0203 (inactive) in test [5] and -0.313 (inactive) in test [6].
`CN(C)CCCNC(=O)[C@@H]1c2ccccc2C(=O)N(C2Cc3ccccc3C2)[C@H]1c1ccc(CO)cc1`: the composite z-score in test [1] was -0.233 (inactive); in test [2] it was 0.677. The z-score was -1.09 in test [3], 0.84 (inactive) in test [4], -0.765 (inactive) in test [5] and -0.961 (inactive) in test [6].
For `COCC(=C=CC[C@@H](O)c1cccc(OCCO)c1)C[C@@H](O)COCc1ccccc1`, the composite z-score in test [1] was 0.0062 (inactive); in test [2], 0.0674. Besides, the z-score was -1.71 in test [3], -3.67 (inactive) in test [4], -0.789 (inactive) in test [5] and -0.407 (inactive) in test [6].
As for `CCCC[C@@H]1C[C@H]1[C@@H](NC(=O)c1ccc(C(F)(F)F)cc1)c1ccc(C(=O)OC)cc1`, the results for the composite z-score in test [1] and in test [2] were -0.0437 (inactive) and 0.368, respectively. Also, the z-score in test [3] was -0.557; in test [4], -0.759 (inactive); in test [5], 0.894 (inactive); in test [6], 0.397 (inactive).
For the molecule `COCCOC(=O)N1C(=O)[C@@]2(c3cc(C#CCNC(N)=O)ccc31)[C@H](C(=O)NC[C@H](O)c1ccccc1)[C@H]1C(=O)O[C@H](c3ccccc3)[C@H](c3ccccc3)N1[C@@H]2c1ccc(OCCO)cc1`, the composite z-score in test [1] is 0.561 (inactive); in test [2], 0.785. Besides, the z-score in test [3] was -0.188; in test [4] it was -1.46 (inactive); in test [5], -0.214 (inactive); in test [6], -0.23 (inactive).
On to `CCCCCCCCCCC(O)C1C=CC2C(=O)N(C)C(=O)C2N1N1CCCCC1` (stereo not given), for which the composite z-score in test [1] is 0.0477 (inactive); in test [2] it was 0.0634. Further, the z-score in test [3] was -0.152; in test [4], -4.08 (inactive); in test [5], 0.552 (inactive); in test [6], 0.303 (inactive).
For the molecule `COCCOC(=O)N1C(=O)[C@@]2(c3cc(C#CCCO)ccc31)[C@H](C(=O)N1CCc3cc(OC)c(OC)cc3C1)[C@H]1C(=O)O[C@H](c3ccccc3)[C@H](c3ccccc3)N1[C@@H]2c1ccccc1OCCO`, the composite z-score in test [1] was 0.21 (inactive); in test [2], 0.805. The z-score is -2.18 in test [3], 0.554 (inactive) in test [4], 0.0905 (inactive) in test [5] and 0.534 (inactive) in test [6].
For `CC(C)C[C@@H]1NC(=O)[C@H]2C[C@@H](C(=O)NCCCCCCNC(=O)CS)[C@@H](c3ccc(O)cc3)N2C1=O`, the composite z-score in test [1] was 3.87 (inactive); in test [2] it was 0.409. In addition, the z-score in test [3] was 0.214; in test [4], -3.29 (inactive); in test [5], 1.15 (inactive); in test [6], 0.716 (inactive).
Turning to `CC(C)C[C@H]1NC(=O)[C@H](Cc2ccccc2)NC(=O)[C@@]23C(=O)N[C@@H](Cc4ccccc4)C2[C@H](C)[C@@]2(C)O[C@H]2C3/C=C/C/C=C\CNC1=O` (stereo not given in full), the values for the composite z-score in test [1] and in test [2] were 0.252 (inactive) and 0.718, respectively. In addition, the z-score was -0.799 in test [3], -7.8 (inactive) in test [4], -0.157 (inactive) in test [5] and 0.005 (inactive) in test [6].
Turning to `C=CC(CO)NC(=O)OCC1c2ccccc2-c2ccccc21` (stereo not given), the composite z-score is 1.62 (inactive) in test [1] and 0.162 in test [2]. The z-score in test [3] is 1.42; in test [4], 0.0393 (inactive); in test [5], 0.145 (inactive); in test [6], 0.42 (inactive).
For `C=CCNC(=O)[C@@H]1[C@H]2C(=O)O[C@H](c3ccccc3)[C@H](c3ccccc3)N2[C@H](c2ccccc2OCCO)[C@@]12C(=O)N(C(=O)OCCOC)c1ccc(C#CCCO)cc12`, the composite z-score was 0.397 (inactive) in test [1] and 0.683 in test [2]. For the same molecule, the z-score in test [3] was -2.09; in test [4] it was -1.71 (inactive); in test [5], -0.37 (inactive); in test [6] it was -0.538 (inactive).
Regarding `CC(=O)NCCCC[C@@H]1NC(=O)[C@H]2C[C@@H](C(=O)NCCCCCC[N+](C)(C)C)[C@@H](c3ccc(O)cc3)N2C1=O`, the composite z-score in test [1] was 0.265 (inactive); in test [2] it was 0.883. Besides, the z-score in test [3] is -0.0467; in test [4] it was -2.81 (inactive); in test [5], -0.207 (inactive); in test [6], 0.0348 (inactive).
As for `C=CCC(OC(C)=O)[C@@H]1[C@@H](N(Cc2ccc(-c3cccc(C(F)(F)F)c3)o2)C(=O)Cc2ccc(F)cc2)c2cc(OCCCO)ccc2N1C(=O)c1ccc2ccccc2n1` (stereo not given in full), the composite z-score in test [1] was -0.384 (inactive); in test [2], -0.904. In addition, the z-score in test [3] was 0.587; in test [4], -2.08 (inactive); in test [5], 0.918 (inactive); in test [6], 0.64 (inactive).
